Source: PubChem BioAssay
Compounds with a hit are over-represented: about 8% of the library has one in this group of screens.
MARV entry inh = blocks Marburg virus binding to or entry into cells; Potency, µM (highest dose often 37.8 µM), inactives show at the top dose activity change, negative = inhibition, most hits filed as inhibitors; hit rate 1.8% among 300,000; Marburg virus pseudotyped entry inhibition, cell reporter; AID 540276; calls by dose curve; tested in HEK293 cells; note: potency is the fitted concentration of half-maximal effect; % is set by controls: 0 for no effect and ±100 for the full control effect
HCMV antiviral = blocks human cytomegalovirus replication | HFF cells, HCMV-luciferase reporter, 72 h; stronger effect = lower value | activity change, negative = inhibition, % at 57.5 µM | hit rate 4.5% among 410,000; in the data active = activity change below about -60%; inconclusive = no clear call, values can overlap the other calls; inactive = above about -39%; note: % is set by controls: 0 for no effect and ±100 for the full control effect
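HFF cells seeded 16 h at 37C, treated with compounds, infected with luciferase-reporter HCMV at MOI 1 PFU/cell; luciferase read at 72 h post infection, normalized to buffer-only and Salinomycin controls.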
SARS PLpro yeast = blocks SARS-CoV papain-like protease in a yeast assay; S. cerevisiae expressing SARS-CoV PLpro, growth rescue; hit rate 0.19% among 330,000; Potency, µM (titrated, usually from 32.9 µM), inactives show top-dose activity, positive = growth rescue, most hits filed as activators; calls by dose curve; note: potency is the fitted concentration of half-maximal effect; 0% is about no effect; nearly all actives have a fitted effect of over 55% in size
HCV inh = HCV inhibition; Potency, µM (highest dose often 41.8 µM), for inactives: top-dose activity change, negative = inhibition, usual class: inhibitors; hit rate 3.4% among 340,000; Huh7.5.1 HCVcc-Cre infection, luciferase reporter, 44 h; active = well fitted inhibition curve with a large enough effect; inconclusive = small, poorly fitted or top-dose-only effect, or another doubt; inactive = no such curve, though single readings can be large or run the other way; note: potency is the fitted concentration of half-maximal effect; % is set by controls: 0 for no effect and ±100 for the full control effect
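Infectious HCV cell culture screen: compound-treated cells (1,000/well, pre-plated 4 h) are infected with HCVcc-Cre at roughly 0.5 moi and grown 44 h. Infection is quantified by luciferase signal after 15 min substrate incubation at room temperature.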
Lassa entry inh = Lassa virus entry inhibition | hit rate 1.2% among 300,000 | Lassa virus pseudotype entry inhibition, cell reporter | Potency, µM (top dose mostly 37.9 µM), for the others: at the top dose activity change, negative = inhibition, most hits filed as inhibitors; calls by dose curve; tested in HEK293 cells; note: potency is the fitted concentration of half-maximal effect; % is set by controls: 0 for no effect and ±100 for the full control effect; nearly all actives have a fitted effect of over 50% in size
FMDV antiviral = antivirals against foot and mouth disease virus | FMDV antiviral cell-based qHTS | AID 1159524 | hit rate 1.2% among 410,000 | Potency, µM (titrated, usually from 57.9 µM), inactives show at the highest dose activity change, negative = inhibition, most hits filed as inhibitors; calls by dose curve; tested in HEK293T cells; note: read-out not given here; potency is the fitted concentration of half-maximal effect; % is set by controls: 0 for no effect and ±100 for the full control effect; nearly all actives have a fitted effect of over 45% in size
Active calls of the source: *; ? = inconclusive; . = no result shown; + = active, no number; ! = repeats disagree; [ ] = dose if it differs, or a comment.

SMILES	MARV entry inh	HCMV antiviral	SARS PLpro yeast	HCV inh	Lassa entry inh	FMDV antiviral
CCCCC[C@H](O)/C=C/[C@H]1C=CC(=O)[C@@H]1CCCCCCC(=O)O	.	.	.	.	.	-8%[6.7 µM]
O=C(CSc1oc(-c2ccco2)nc1S(=O)(=O)c1ccc(Cl)cc1)NCC1CCCO1 (centres undefined)	-3%	-66*	6%	?	2%	.
COc1ccc(/C=C2\SC(=S)N(CCCC(=O)Nc3ccccn3)C2=O)cc1OC	-9%	-99*	-3%	?	0%	?
Cc1ccc(N(CC(=O)NCc2ccco2)S(=O)(=O)c2ccccc2)cc1	-14%	-7	4%	-6%	-3%	23%
CC(=NNC(=O)c1ccccc1N)c1ccccc1O	.	.	.	.	.	-13%
C[C@@H]1O[C@@H](O[C@@H]2C=C3CCC4C(CC[C@]5(C)[C@@H](c6ccc(=O)oc6)CC[C@]45O)[C@@]3(C)CC2)[C@H](O)[C@H](O)[C@H]1O (some centres undefined)	.	-99*	.	?	.	?
COc1cccc2c1Oc1ncccc1N(C(=O)CCC(=O)NCc1ccc(OC(C)C)cc1)C2	.	6	.	.	21%[46.1 µM]	-13%
COCCNC(=S)NCc1ccc2[nH]c3c(c2c1)CCCC3	.	-73*	-2%	-26%	.	11%
Cc1cc(Cl)ccc1OC(C)C(=O)Nc1ccccc1N1CCOCC1 (centres undefined)	?	-38	-13%	10µM*	?	?
O=C(Nc1cc(Cl)ccc1-n1cncn1)c1ccc([N+](=O)[O-])s1	-14%	.	-28%	7.9µM*	?	-16%
CC(O)[C@@H](O)[C@H]1CNc2nc(N)[nH]c(=O)c2N1 (some centres undefined)	15%	.	.	.	.	.
COc1ccc2c(c1)C(n1ccc3ccccc31)C(=O)N2Cc1ccc(C(C)C)cc1 (centres undefined)	.	18	.	.	.	.
Cc1cccc(C)c1NC(=O)c1ccc2nc(CCc3ccccc3)oc2c1	.	-3	.	.	?	?
COc1ccc(S(=O)(=O)Nc2ccccc2OC)cc1NC(=O)CC1CC2CCC1C2 (centres undefined)	?	?	7%	6.3µM*	?	-10%
O=C(CNC(=O)c1ccc(Br)cc1)N/N=C/c1ccc[nH]1	?	7	19%	2.5µM*	?	-21%
CC(C)Cn1c(=O)c2sccc2n2c(CCCC(=O)N3CCC(N4CCCCC4)CC3)nnc12	25%[46.1 µM]	?	-5%	-7%	28%[46.1 µM]	25%
CCCn1nc(NC(=O)C2CCCO2)c2cc3cccc(C)c3nc21 (centres undefined)	-5%[46.1 µM]	8	-2%	11µM*	-11%	3%
S=C(Nc1ccc(CN2CCCCC2)cc1)Nc1cccc(Cl)c1Cl	11µM*	-27	5%	?	?	-3%
CC(CCc1ccccc1)NC(=O)COC(=O)c1cc(NS(=O)(=O)c2ccc(Cl)c([N+](=O)[O-])c2)ccc1O (centres undefined)	2.5µM*	-16	-4%	?	-12%	-10%
O=C(Nc1ccc(S(=O)(=O)NC2=NCCCCC2)cc1)c1cccs1	.	-102*	-5%	?	.	15%
CCOc1ccc(NC(=O)C2CCN(S(=O)(=O)c3c(C)noc3/C=C/c3ccco3)CC2)cc1	?	-78*	.	.	5%[46.1 µM]	-27%
COc1ccc(C(CCNCc2ccc(OC(C)C)cc2)c2ccccc2OC)cc1 (centres undefined)	.	-70*	-4%	?	.	?
O=C(OCc1ccc(Br)cc1)c1cnc(Cl)c(Cl)c1	-8%[46.1 µM]	-60*	-1%	19%	.	13%
NC(=O)c1ccsc1NC(=O)CCS(=O)(=O)c1ccc(F)cc1	-12%	-63*	6%	?	9%[46.1 µM]	?
COc1ccccc1N1CCN(CCn2c(=O)c3c(c4ccccc4n3C)n(C)c2=O)CC1	.	.	.	.	.	-11%
SMILES	MARV entry inh	HCMV antiviral	SARS PLpro yeast	HCV inh	Lassa entry inh	FMDV antiviral
Cc1cccc(C)c1NC(=O)C(Nc1ccccc1)c1ccccc1F (centres undefined)	.	8	.	.	.	.
CC1CCCN(C(=O)c2ccc3c(=O)n(C4CCCC4)c(=S)[nH]c3c2)C1 (centres undefined)	-20%[46.1 µM]	-62*	0%	10µM*	?	?
O=C(CCN1C(=O)S/C(=C\c2ccccc2)C1=O)N1CCCCC1	?	-2	-1%	-5%	4%[46.1 µM]	0%
CSc1ccc(CN(C)Cc2cc(=O)oc3c(C)c(C)ccc23)cc1	.	-31	-2%	?	.	?
CC(C)(C)OC(=O)N1CCc2nc(N3CCN(c4ncccn4)CC3)ncc2C1	14%[46.1 µM]	2	.	.	?	?
S=c1[nH]nc(COc2ccccc2)n1/N=C/c1ccco1	?	?	1%	13%	-22%[46.1 µM]	-9%
Cc1c(CCOC(=O)c2cc([N+](=O)[O-])cc([N+](=O)[O-])c2)sc[n+]1CC(=O)c1ccccc1	.	-6	-2%	?	.	-7%
CCOc1ccc2nc(N3CCCC3C(=O)N3CCC(c4nc5ccccc5o4)CC3)nc(C)c2c1 (centres undefined)	.	.	.	.	.	-6%
CCOC(=O)c1c(NC(=O)CS(=O)(=O)c2cn(CC)c3ccccc23)sc2c1CCCCC2	-16%	-71*	4%	?	?	-3%
Cc1cccc(N=C2NN=C(c3c(C)[nH]c4ccccc34)CS2)c1	?	-99*	9%	?	?	?
CCOC(=O)c1c(-c2ccccc2)csc1NC(=O)CSc1nc(C)cc(C)n1	?	-82*	-17%	?	?	?
CCOC(=O)/C=c1/s/c(=C/c2ccc3cc(OC)ccc3c2)c(=O)n1CC(=O)NCC1CCCO1 (centres undefined)	-4%[46.1 µM]	-32	.	?	-17%[46.1 µM]	-20%
COc1cccc(C(=O)Nc2ccccc2C(=O)OCc2cc(=O)n3nc(C4CC4)sc3n2)c1	.	9	.	.	-4%[46.1 µM]	-4%
COC(=O)c1cc2occc2n1CC(=O)Nc1cccc(SC)c1	-18%[46.1 µM]	0	.	.	.	-7%
c1cncc(-c2nc(N3CCOCC3)c3c4c(sc3n2)CCC4)c1	?	-33	0%	?	1%	-26%
COC(=O)c1ccc2nc(NC(=O)CSCC(=O)OCC(=O)c3ccccc3)sc2c1	21%	-23	18%	34%	3%	-13%
CC(=O)Nc1cccc(-c2ccnc3c2CC(C)(C(=O)Nc2ccc4c(c2)OCO4)O3)c1 (centres undefined)	.	-79*	.	.	.	-16%
CCn1c(SCC(=O)Nc2ccccc2C)nc2nc3c(cc2c1=O)COC(C)(C)C3	.	-6	0%	10µM*	.	-15%
Cc1nc2nc(SCC(=O)NCCCN3CCCCCC3)nn2c(C)c1Cc1ccccc1Cl	.	+	-1%	?	.	4%
O=C(Nc1ccc(F)cc1)Nc1nnc(-c2ccncc2)s1	-1%	-95*	-4%	25µM*	?	?
COc1ccccc1/C=N\NC(=O)c1c(C)nc2ccc(Cl)cn12	.	11	-3%	9%	.	0%
N=c1n(CCN2CCCCC2)c2ccccc2n1CC(O)COc1ccccc1 (centres undefined)	?	20	10%	11µM*	?	40µM*!
O=S(=O)(NCCCc1ccccc1)c1cccc2nsnc12	9%	-18	1%	-3%	1%	3%
N#Cc1ccccc1NC(=O)CSC1=Nc2ccccc2C2CC=NN12 (centres undefined)	1%[46.1 µM]	-60*	-2%	-12%	-1%	?
